In the supplement of paper PMC8285479:
Counter-ions that a name gives are not always drawn. ± gives the standard deviation of the averaged measurements. Over roughly 1,900 compounds, “normalised cell viability (NPI; 0 = phenylarsine oxide control, 1 = DMSO control)” has its median near 1; the lowest 2% begin near 0.039. The full list was thinned out, with the lowest values kept by preference.

System: NCI-H1944
Assay: normalised cell viability (NPI; 0 = phenylarsine oxide control, 1 = DMSO control) (fraction of DMSO control); NCI-H1944 is a non-small cell lung cancer line; higher = more viable cells (less compound toxicity)
Settings: 6 days
[1] = glucocorticoid arm: hydrocortisone 2.75 uM co-treatment, compound 1 µM
[2] = glucocorticoid arm: hydrocortisone 2.75 uM co-treatment, compound 5 µM
[3] = glucocorticoid arm: hydrocortisone 2.75 uM pre-treated 2 days and continued, compound 1 µM
[4] = glucocorticoid arm: hydrocortisone 2.75 uM pre-treated 2 days and continued, compound 5 µM
[5] = glucocorticoid arm: vehicle, compound 1 µM
[6] = glucocorticoid arm: vehicle, compound 5 µM
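Note: CTB read-out in 384-well plates, triplicate wells, NPI normalised per plate against 1 µM phenylarsine oxide (0) and 0.1% DMSO (1) controls.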

Row | Structure (SMILES) | normalised cell viability [1] | normalised cell viability [2] | normalised cell viability [3] | normalised cell viability [4] | normalised cell viability [5] | normalised cell viability [6]
1 | COc1cc2nccc(Oc3ccc(NC(=O)Nc4ccc(F)cc4F)c(F)c3)c2cc1OC | 1.05 ± 0.011 | 1.06 ± 0.01 | 1.037 ± 0.0058 | 1.04 ± 0.021 | 1.003 ± 0.0063 | 1.013 ± 0.0058
2 | COc1ncc(-c2ccc3nccc(-c4ccnnc4)c3c2)cc1NS(=O)(=O)c1ccc(F)cc1F | 0.264 ± 0.0058 | 0.231 ± 0.027 | 0.365 ± 0.025 | 0.249 ± 0.02 | 0.0495 ± 0.0081 | 0.0214 ± 0.0013
3 | Nc1ncnc2c1ncn2[C@@H]1O[C@@H]2COP(=O)(O)O[C@H]2[C@H]1O [Adenosine 3',5'-cyclic monophosphate] | 0.986 ± 0.014 | 0.9813 ± 0.007 | 0.998 ± 0.011 | 0.965 ± 0.019 | 0.991 ± 0.016 | 0.9797 ± 0.0074
4 | NCc1c[nH]c(=S)n1[C@H]1CCc2c(F)cc(F)cc2C1 [Nepicastat (SYN-117) HCl] | 0.9937 ± 0.006 | 1 | 1.01 ± 0.022 | 0.98 ± 0.017 | 0.9937 ± 0.0085 | 0.9913 ± 0.0051
5 | C=CC(=O)Nc1cc(Nc2nccc(-c3cn(C)c4ccccc34)n2)c(OC)cc1N(C)CCN(C)C | 0.891 ± 0.003 | 0.842 ± 0.022 | 0.944 ± 0.015 | 0.916 ± 0.034 | 0.789 ± 0.028 | 0.762 ± 0.045
6 | CC[C@@H]1SC2(CCN(C)CC2)NC1=O | 1.02 | 1.01 ± 0.011 | 1.03 ± 0.029 | 1.02 ± 0.011 | 1.013 ± 0.0058 | 1.01 ± 0.012
7 | O=C(N[C@@H](Cc1ccccc1)C(=O)CCl)OCc1ccccc1 [Z-L-Phe chloromethyl ketone] | 1.03 ± 0.01 | 0.028 ± 0.0044 | 1.02 ± 0.016 | 1.075 ± 0.0071 | 1.03 ± 0.01 | 0.149 ± 0.086
8 | CC(C)[C@H](NC(=O)OCc1ccccc1)C(=O)N[C@H](C=O)Cc1ccccc1 | 0.989 ± 0.011 | 0.987 ± 0.041 | 0.997 ± 0.0052 | 1.03 ± 0.085 | 1 ± 0.0087 | 1 ± 0.013
9 | Cc1ccc(S(=O)(=O)N[C@@H](Cc2ccccc2)C(=O)CCl)cc1 [N-p-Tosyl-L-phenylalanine chloromethyl ketone] | 0.9977 ± 0.0032 | 1.01 ± 0.028 | 0.868 ± 0.25 | 1.02 ± 0.015 | 1.007 ± 0.0058 | 0.691 ± 0.057
10 | CC1=C(C(=O)OC2CCCCC2)C(c2ccc([N+](=O)[O-])cc2)C2=C(CC(C)(C)CC2=O)N1 (configuration not stated) | 1.03 ± 0.025 | 1.02 ± 0.023 | 1.03 ± 0.015 | 1.02 ± 0.026 | 1.017 ± 0.0058 | 1.003 ± 0.0058
11 | C/C=C1\C(=O)C[C@H]2[C@@H]3CCC4=CC(=O)CC[C@]4(C)[C@H]3CC[C@]12C [(Z)-Guggulsterone] | 0.9933 ± 0.0015 | 0.98 ± 0.031 | 0.994 ± 0.02 | 0.964 ± 0.029 | 0.9953 ± 0.0035 | 0.9887 ± 0.0091
12 | O=C(c1ccc(Cl)cc1)N1CCN(c2ccc([N+](=O)[O-])c3ncccc23)CC1 | 1.01 ± 0.013 | 1.01 ± 0.027 | 0.992 ± 0.014 | 0.996 ± 0.014 | 0.997 ± 0.015 | 1 ± 0.021
13 | CN(C)C(=O)C(CCN1CCC(O)(c2ccc(Cl)cc2)CC1)(c1ccccc1)c1ccccc1 [Loperamide hydrochloride] | 0.9953 ± 0.0042 | 0.405 ± 0.032 | 1.017 ± 0.0058 | 0.87 ± 0.29 | 1 | 0.0171 ± 0.0045
14 | O=C(CCCN1CCC(O)(c2ccc(Cl)cc2)CC1)c1ccc(F)cc1 [Haloperidol] | 0.996 ± 0.013 | 0.93 ± 0.023 | 1.01 | 1.01 ± 0.025 | 0.9843 ± 0.0035 | 0.985 ± 0.002
15 | OC1(c2ccc(Cl)cc2)CCN(Cc2c[nH]c3ccccc23)CC1 | 0.972 ± 0.021 | 0.852 ± 0.052 | 1.003 ± 0.0061 | 1.04 ± 0.086 | 0.9753 ± 0.0065 | 0.988 ± 0.01
16 | CN(C)C(=O)C(CCN1CCC(O)(c2ccc(Cl)cc2)CC1)(c1ccccc1)c1ccccc1 [Loperamide HCl] | 1.02 ± 0.026 | 0.893 ± 0.035 | 1.047 ± 0.0058 | 0.984 ± 0.012 | 1.017 ± 0.0058 | 0.919 ± 0.0099
17 | Nc1nc2[nH]cnc2c(=S)[nH]1 [Thioguanine] | 0.931 ± 0.0046 | 0.423 ± 0.024 | 0.9813 ± 0.0011 | 0.754 ± 0.04 | 0.9133 ± 0.0051 | 0.119 ± 0.011
18 | Cc1[nH]c2ccccc2c1CCNCc1ccc(/C=C/C(=O)NO)cc1 [Panobinostat (LBH589)] | 0.00703 ± 0.0011 | 0.00134 ± 0.00097 | 0.00592 ± 0.0022 | 0.00214 ± 0.0018 | 0.00625 ± 0.001 | 9e-05 ± 0.00045
19 | Cc1[nH]c2ccccc2c1C1=C(NCCc2ccc(F)cc2)C(=O)N(C)C1=O | 0.964 ± 0.019 | 0.962 ± 0.053 | 0.988 ± 0.011 | 0.973 ± 0.021 | 0.977 ± 0.007 | 0.9803 ± 0.0047
20 | CC(C)N(CCCNC(=O)Nc1ccc(C(C)(C)C)cc1)C[C@H]1O[C@@H](n2ccc3c(N)ncnc32)[C@H](O)[C@@H]1O | 1.003 ± 0.0058 | 1.07 ± 0.025 | 0.984 ± 0.0053 | 1.04 ± 0.01 | 1.002 ± 0.0068 | 1.002 ± 0.0076
21 | CCOC(=O)[C@]12CC1/C(=N\O)c1ccccc1O2 (some centres not stated) | 1.017 ± 0.0058 | 1.01 ± 0.024 | 1.007 ± 0.0058 | 1.02 | 0.997 ± 0.013 | 1.002 ± 0.0068
22 | C[N+](C)(C)CCO.[Br-] [Choline bromide] | 1.017 ± 0.0058 | 1 ± 0.019 | 1.017 ± 0.0058 | 1.02 | 0.995 ± 0.0078 | 0.998 ± 0.014
23 | CC(C(=O)Nc1cccc(/N=C/c2c(O)ccc3ccccc23)c1)c1ccccc1 (configuration not stated) [Salermide] | 0.999 ± 0.014 | 1.01 ± 0.02 | 0.9942 ± 0.0055 | 1 ± 0.035 | 0.9967 ± 0.0083 | 1.002 ± 0.01
24 | O=C(c1ccc(F)cc1)N1CCCC(c2nc(-c3ccc(F)cc3)no2)C1 (configuration not stated) | 1.03 ± 0.015 | 1.023 ± 0.0058 | 1.02 ± 0.011 | 1.013 ± 0.0058 | 1.01 | 1.001 ± 0.0078
25 | Cn1ncnc1[C@H]1c2n[nH]c(=O)c3cc(F)cc(c23)N[C@@H]1c1ccc(F)cc1 | 0.996 ± 0.012 | 0.934 ± 0.028 | 1.01 ± 0.017 | 1.05 ± 0.015 | 0.436 ± 0.0095 | 0.28 ± 0.016
26 | CCN(CC)CCCC(C)Nc1ccnc2cc(Cl)ccc12 (configuration not stated) [Chloroquine diphosphate] | 1 ± 0.015 | 0.752 ± 0.026 | 1.001 ± 0.009 | 0.963 ± 0.04 | 0.9793 ± 0.0076 | 0.947 ± 0.013
27 | CCN(CC)CCCC(C)Nc1c2ccc(Cl)cc2nc2ccc(OC)cc12 (configuration not stated) [Quinacrine dihydrochloride] | 0.999 ± 0.021 | 0.00304 ± 0.0019 | 1.01 ± 0.023 | 1.01 ± 0.014 | 0.995 ± 0.014 | 0.00159 ± 0.0012
